The record followed here is publication PMC7862700, “An all-to-all approach to the identification of sequence-specific readers for epigenetic DNA modifications on cytosine”.

What all share (experiment): DAPPL (digital affinity profiling via proximity ligation, sequencing); 10 mM Tris-HCl pH 7.5, 50 mM NaCl, 1 mM DTT, 4% glycerol, room temperature, 30 min; GST-TFs on glutathione beads, 16-mer random dsDNA library, 0.1% formaldehyde crosslink after washing; high values mean tight binding
In experiment [1] the target is T1, FEV (Homo sapiens, UniProt Q99581 1-238).
T1 sequence: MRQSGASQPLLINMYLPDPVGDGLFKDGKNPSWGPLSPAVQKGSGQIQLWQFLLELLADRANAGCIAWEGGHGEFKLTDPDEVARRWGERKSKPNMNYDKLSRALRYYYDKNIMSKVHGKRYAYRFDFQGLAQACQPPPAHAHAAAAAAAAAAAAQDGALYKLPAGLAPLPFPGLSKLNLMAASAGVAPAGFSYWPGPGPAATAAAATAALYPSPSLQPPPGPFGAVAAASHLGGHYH
The following applies: protein: recombinant; tags: N-terminal GST; dsDNA, one strand shown. Put shortly: (§1)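 After expression in yeast as GST fusions, human transcription factors were bound to glutathione beads, DNA-barcoded and mixed with a tag-only sample. The pools were incubated with 200 nmole of a 16-mer random double-stranded DNA library in Tris/NaCl/DTT/glycerol buffer (30 min, room temperature), washed and crosslinked with 0.1% formaldehyde. Proximity ligation with BsaI/T4 ligase ran for 1 h at 37 °C, before PCR amplification and sequencing on an Illumina NextSeq500. Binding signal is a hexamer's read frequency for a factor divided by its frequency for the tag-only sample.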

Experiment [2] concerns the target ETV5 (Homo sapiens, UniProt P41161 1-510). Conditions: protein: recombinant; tags: N-terminal GST; dsDNA, one strand shown. The method in brief:
as §1

Experiment [3] deals with HSF1 (Homo sapiens, UniProt Q00613 1-529). Conditions: protein: recombinant; tags: N-terminal GST; chain copies: 3; dsDNA, one strand shown. Put shortly:
as §1

Experiment [4] concerns the target T2, SPIC (Homo sapiens, UniProt Q8N5J4 1-248).
T2 sequence: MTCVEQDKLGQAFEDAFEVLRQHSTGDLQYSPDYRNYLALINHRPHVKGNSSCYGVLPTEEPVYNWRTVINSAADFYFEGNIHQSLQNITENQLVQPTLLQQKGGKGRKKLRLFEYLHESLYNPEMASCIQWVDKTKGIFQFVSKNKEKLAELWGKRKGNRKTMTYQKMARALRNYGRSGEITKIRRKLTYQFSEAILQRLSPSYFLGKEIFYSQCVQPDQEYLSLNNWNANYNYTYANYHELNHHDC
The following applies: protein: recombinant; tags: N-terminal GST; dsDNA, one strand shown. The method in brief: as §1

Experiment [5] addresses ELF4 (Homo sapiens, UniProt Q99607 1-663). The following applies: protein: recombinant; tags: N-terminal GST; dsDNA, one strand shown. Put shortly: as §1
Experiment [6] has as its target T3, ELK4 (Homo sapiens, UniProt P28324-2 1-405).
T3 sequence: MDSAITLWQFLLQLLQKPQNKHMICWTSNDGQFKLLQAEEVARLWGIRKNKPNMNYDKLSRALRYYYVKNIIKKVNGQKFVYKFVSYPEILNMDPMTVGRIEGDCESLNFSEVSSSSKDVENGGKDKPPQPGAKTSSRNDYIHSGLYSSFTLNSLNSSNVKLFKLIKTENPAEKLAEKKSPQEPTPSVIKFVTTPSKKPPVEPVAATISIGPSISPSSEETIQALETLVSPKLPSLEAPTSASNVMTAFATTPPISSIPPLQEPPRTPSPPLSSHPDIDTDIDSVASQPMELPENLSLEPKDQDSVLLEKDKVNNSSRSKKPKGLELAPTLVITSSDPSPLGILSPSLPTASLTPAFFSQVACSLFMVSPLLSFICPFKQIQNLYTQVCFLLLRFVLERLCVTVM
Conditions: protein: recombinant; tags: N-terminal GST; dsDNA, one strand shown. The method in brief: as §1

The target in experiment [7] is T4, ETV2 (Homo sapiens, UniProt O00321 1-342).
T4 sequence: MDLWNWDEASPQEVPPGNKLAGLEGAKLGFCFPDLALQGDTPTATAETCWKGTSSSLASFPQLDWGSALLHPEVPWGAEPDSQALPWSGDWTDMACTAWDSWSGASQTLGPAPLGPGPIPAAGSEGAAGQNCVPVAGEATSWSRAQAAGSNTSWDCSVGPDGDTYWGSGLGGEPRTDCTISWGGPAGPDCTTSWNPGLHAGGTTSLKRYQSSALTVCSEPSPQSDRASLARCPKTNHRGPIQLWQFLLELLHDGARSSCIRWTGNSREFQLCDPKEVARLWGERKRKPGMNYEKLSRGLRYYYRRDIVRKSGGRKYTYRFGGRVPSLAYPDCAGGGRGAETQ
Conditions: protein: recombinant; tags: N-terminal GST; dsDNA, one strand shown. Put shortly:
as §1

Experiment [8] addresses T5, ELF3 (Homo sapiens, UniProt P78545 1-371).
T5 sequence: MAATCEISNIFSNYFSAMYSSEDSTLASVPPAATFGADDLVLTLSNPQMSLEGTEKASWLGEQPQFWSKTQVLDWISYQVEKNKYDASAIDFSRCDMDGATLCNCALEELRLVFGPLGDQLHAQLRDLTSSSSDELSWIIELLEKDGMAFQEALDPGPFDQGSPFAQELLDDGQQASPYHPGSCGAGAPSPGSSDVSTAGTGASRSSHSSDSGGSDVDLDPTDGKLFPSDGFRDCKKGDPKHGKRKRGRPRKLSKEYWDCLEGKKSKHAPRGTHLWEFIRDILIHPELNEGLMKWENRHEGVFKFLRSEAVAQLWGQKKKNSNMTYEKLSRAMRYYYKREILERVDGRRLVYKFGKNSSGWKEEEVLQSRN
Conditions: protein: recombinant; tags: N-terminal GST; dsDNA, one strand shown. Put shortly:
as §1

For experiment [9], the target named is CRX (Homo sapiens, UniProt O43186 1-299). The following applies: protein: recombinant; tags: N-terminal GST; dsDNA, one strand shown. The method in brief: as §1
The target of experiment [10] is ETV1 (Homo sapiens, UniProt P50549 1-477). Conditions: protein: recombinant; tags: N-terminal GST; dsDNA, one strand shown. The method in brief:
as §1

In experiment [11] the target is T6, ERF (Homo sapiens, UniProt P50548 1-548).
T6 sequence: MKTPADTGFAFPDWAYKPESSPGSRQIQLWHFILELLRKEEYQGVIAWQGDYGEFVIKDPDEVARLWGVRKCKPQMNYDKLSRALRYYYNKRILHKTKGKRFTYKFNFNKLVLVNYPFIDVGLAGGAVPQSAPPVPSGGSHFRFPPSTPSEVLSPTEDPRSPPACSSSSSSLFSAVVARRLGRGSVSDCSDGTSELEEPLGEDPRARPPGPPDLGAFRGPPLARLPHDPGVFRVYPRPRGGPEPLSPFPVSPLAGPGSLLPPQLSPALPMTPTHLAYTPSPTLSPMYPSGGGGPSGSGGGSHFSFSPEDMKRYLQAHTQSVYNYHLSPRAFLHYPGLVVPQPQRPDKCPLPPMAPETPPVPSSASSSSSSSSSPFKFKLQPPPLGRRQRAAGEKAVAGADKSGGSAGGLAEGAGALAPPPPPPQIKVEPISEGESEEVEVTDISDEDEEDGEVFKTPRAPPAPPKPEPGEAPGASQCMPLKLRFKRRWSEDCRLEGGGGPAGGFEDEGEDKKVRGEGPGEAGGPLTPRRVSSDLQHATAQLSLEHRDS
Conditions: protein: recombinant; tags: N-terminal GST; dsDNA, one strand shown. Put shortly: as §1

For experiment [12], the target named is T7, ETV3L (Homo sapiens, UniProt Q6ZN32 1-361).
T7 sequence: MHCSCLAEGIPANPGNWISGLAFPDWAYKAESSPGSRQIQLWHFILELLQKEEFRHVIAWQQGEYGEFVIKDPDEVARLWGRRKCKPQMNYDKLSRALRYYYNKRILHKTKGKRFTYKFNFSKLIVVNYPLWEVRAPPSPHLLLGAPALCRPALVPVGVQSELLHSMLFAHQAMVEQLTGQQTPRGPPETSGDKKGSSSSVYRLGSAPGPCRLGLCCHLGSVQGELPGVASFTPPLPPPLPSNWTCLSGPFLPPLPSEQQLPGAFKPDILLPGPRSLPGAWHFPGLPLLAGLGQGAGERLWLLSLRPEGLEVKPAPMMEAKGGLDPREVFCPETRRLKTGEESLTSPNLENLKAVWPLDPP
Conditions: protein: recombinant; tags: N-terminal GST; dsDNA, one strand shown. Put shortly:
as §1

For experiment [13], the target named is T8, ETS2 (Homo sapiens, UniProt P15036 1-469).
T8 sequence: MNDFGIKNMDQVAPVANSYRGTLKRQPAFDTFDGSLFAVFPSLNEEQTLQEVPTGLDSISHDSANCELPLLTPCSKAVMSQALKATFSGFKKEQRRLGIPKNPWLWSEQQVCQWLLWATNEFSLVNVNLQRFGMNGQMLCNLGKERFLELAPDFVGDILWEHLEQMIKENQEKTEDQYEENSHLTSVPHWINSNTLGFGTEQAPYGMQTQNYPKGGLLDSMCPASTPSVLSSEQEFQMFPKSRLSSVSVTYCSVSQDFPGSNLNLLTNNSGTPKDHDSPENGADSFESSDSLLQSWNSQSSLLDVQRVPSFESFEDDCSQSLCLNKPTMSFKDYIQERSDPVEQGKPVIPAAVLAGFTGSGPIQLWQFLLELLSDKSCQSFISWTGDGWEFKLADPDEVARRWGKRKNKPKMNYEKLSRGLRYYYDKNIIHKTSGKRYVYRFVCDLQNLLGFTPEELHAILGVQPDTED
The following applies: protein: recombinant; tags: N-terminal GST; dsDNA, one strand shown. Put shortly: as §1

Experiment [14] has as its target T9, SPDEF (Homo sapiens, UniProt O95238 1-335).
T9 sequence: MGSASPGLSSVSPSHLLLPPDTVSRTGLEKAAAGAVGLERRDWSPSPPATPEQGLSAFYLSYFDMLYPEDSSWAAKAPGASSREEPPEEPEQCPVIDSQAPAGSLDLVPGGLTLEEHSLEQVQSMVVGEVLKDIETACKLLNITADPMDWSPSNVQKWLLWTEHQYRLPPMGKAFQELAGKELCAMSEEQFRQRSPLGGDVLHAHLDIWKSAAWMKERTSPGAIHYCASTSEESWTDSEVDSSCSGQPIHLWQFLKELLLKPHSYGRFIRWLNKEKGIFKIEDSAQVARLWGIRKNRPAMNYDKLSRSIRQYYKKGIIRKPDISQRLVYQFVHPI
The following applies: protein: recombinant; tags: N-terminal GST; dsDNA, one strand shown. Put shortly:
as §1

Experiment [15] addresses T10, ETV7 (Homo sapiens, UniProt Q9Y603 1-341).
T10 sequence: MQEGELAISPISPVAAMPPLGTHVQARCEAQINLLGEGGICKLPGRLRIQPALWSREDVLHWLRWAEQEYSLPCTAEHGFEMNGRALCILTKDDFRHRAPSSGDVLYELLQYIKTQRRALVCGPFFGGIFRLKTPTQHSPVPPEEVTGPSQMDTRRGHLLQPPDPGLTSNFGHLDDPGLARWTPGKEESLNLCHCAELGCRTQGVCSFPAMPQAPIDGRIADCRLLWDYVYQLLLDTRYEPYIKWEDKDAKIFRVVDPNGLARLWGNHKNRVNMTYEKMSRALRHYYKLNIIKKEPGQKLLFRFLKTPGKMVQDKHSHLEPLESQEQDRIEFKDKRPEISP
Conditions: protein: recombinant; tags: N-terminal GST; dsDNA, one strand shown. Put shortly:
as §1

Experiment [16] concerns the target T11, ELF5 (Homo sapiens, UniProt Q9UKW6-2 1-255).
T11 sequence: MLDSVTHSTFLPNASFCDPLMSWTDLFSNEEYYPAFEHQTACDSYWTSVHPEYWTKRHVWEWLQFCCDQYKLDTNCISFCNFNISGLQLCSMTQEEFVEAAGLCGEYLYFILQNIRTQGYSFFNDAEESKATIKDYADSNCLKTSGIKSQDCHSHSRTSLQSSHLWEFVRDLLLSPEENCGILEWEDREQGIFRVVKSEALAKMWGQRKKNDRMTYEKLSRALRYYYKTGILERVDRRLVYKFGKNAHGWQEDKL
The following applies: protein: recombinant; tags: N-terminal GST; dsDNA, one strand shown. The method in brief: as §1

The target in experiment [17] is T12, ETV3 (Homo sapiens, UniProt P41162-2 1-143).
T12 sequence: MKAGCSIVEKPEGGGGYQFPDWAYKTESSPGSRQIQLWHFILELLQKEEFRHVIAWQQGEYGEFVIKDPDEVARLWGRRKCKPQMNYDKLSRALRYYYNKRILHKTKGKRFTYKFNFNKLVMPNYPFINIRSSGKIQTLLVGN
The following applies: protein: recombinant; tags: N-terminal GST; dsDNA, one strand shown. Put shortly:
as §1

Experiment [18] deals with ETV6 (Homo sapiens, UniProt P41212 1-452). The following applies: protein: recombinant; tags: N-terminal GST; dsDNA, one strand shown. The method in brief:
as §1

Sequence of ELF4 (Q99607 whole entry): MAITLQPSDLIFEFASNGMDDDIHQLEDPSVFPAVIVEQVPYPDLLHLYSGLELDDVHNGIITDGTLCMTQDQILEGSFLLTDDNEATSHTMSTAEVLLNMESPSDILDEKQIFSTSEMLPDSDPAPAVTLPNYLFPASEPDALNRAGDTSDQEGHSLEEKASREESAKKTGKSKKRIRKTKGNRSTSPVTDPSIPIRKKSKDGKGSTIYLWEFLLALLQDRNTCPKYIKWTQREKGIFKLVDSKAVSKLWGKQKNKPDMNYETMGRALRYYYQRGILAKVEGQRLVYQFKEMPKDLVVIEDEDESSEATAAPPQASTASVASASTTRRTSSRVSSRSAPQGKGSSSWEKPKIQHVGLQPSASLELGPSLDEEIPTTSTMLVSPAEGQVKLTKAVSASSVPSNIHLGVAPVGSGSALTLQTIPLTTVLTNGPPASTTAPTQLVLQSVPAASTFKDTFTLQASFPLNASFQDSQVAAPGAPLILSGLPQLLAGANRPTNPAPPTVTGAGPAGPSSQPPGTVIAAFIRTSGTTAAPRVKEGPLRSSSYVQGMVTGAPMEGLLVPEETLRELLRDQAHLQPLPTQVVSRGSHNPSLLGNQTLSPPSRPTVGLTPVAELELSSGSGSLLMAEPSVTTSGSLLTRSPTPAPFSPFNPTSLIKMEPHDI
Sequence of CRX (O43186 whole entry): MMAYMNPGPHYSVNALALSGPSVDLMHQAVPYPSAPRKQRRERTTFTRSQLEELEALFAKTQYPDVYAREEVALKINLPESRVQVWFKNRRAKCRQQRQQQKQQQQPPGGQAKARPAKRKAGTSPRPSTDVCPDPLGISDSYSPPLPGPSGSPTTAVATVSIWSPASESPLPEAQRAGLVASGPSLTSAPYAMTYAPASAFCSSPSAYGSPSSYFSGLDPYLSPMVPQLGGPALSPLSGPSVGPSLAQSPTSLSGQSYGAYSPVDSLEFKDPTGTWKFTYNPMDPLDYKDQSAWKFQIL
Sequence of ETV1 (P50549 whole entry): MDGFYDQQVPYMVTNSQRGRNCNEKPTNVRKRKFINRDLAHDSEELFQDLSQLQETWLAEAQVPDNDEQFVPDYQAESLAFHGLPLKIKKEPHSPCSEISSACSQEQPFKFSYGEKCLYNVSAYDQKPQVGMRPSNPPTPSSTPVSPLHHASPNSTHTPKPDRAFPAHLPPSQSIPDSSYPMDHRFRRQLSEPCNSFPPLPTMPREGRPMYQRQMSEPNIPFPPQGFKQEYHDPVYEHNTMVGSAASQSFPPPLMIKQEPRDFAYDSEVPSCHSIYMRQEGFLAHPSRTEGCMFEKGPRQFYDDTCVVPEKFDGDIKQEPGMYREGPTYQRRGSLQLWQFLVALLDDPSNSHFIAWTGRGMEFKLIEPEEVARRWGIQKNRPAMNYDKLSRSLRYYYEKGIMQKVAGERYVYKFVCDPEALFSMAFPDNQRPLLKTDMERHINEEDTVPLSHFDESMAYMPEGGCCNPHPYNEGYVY
Sequence of HSF1 (Q00613 whole entry): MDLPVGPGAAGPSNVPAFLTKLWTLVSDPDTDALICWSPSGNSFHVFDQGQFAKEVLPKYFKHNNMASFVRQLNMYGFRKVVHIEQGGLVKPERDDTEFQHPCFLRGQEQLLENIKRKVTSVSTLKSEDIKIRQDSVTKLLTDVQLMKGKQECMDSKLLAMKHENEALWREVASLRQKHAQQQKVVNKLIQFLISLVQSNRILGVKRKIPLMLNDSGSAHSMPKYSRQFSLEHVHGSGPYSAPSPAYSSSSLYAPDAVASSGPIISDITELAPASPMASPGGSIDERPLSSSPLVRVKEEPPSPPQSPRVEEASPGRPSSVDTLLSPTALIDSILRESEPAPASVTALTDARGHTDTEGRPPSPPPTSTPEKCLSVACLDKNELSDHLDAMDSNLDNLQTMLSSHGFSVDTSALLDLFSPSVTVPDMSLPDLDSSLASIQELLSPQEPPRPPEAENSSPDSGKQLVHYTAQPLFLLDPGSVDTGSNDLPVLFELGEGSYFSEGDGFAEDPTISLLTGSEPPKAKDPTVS
Sequence of ETV5 (P41161 whole entry): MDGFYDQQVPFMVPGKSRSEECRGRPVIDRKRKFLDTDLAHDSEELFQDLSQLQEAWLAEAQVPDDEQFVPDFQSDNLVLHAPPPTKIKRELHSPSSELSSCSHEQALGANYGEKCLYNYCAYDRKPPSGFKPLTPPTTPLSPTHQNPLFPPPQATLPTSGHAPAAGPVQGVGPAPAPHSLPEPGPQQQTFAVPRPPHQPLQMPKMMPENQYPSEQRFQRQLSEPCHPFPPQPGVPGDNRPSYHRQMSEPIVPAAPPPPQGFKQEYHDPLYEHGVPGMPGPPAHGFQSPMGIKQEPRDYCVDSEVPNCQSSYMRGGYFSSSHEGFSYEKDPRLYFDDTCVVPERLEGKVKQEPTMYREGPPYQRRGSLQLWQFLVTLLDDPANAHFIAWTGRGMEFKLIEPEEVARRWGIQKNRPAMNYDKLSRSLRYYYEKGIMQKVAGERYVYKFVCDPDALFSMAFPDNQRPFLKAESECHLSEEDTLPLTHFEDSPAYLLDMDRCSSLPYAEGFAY
Sequence of ETV6 (P41212 whole entry): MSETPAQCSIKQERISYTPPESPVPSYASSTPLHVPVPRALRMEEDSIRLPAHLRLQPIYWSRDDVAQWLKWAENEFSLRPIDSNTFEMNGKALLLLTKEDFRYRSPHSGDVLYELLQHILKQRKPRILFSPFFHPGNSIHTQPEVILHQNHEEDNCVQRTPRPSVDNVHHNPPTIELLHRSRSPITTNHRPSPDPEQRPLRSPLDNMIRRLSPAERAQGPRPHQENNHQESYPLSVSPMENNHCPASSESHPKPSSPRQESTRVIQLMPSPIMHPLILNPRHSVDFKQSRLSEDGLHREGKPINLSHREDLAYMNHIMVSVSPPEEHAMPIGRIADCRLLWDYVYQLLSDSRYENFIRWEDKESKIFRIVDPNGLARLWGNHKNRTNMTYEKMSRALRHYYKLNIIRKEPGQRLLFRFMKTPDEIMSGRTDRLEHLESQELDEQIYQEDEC

On to CGATTC, for which the binding signal in [1] is 1.06 fold enrichment (6-mer frequency, TF over GST control); in experiment [2], 1.19 fold enrichment (6-mer frequency, TF over GST control); in experiment [3], 1.35 fold enrichment (6-mer frequency, TF over GST control); in [4] it was 1.18 fold enrichment (6-mer frequency, TF over GST control); in [5] it was 1.24 fold enrichment (6-mer frequency, TF over GST control); in experiment [6], 1.28 fold enrichment (6-mer frequency, TF over GST control). In addition, the binding signal was 1.06 fold enrichment (6-mer frequency, TF over GST control) in experiment [7]; 1.22 fold enrichment (6-mer frequency, TF over GST control) in experiment [8]; 1.09 fold enrichment (6-mer frequency, TF over GST control) in [9]; 1.25 fold enrichment (6-mer frequency, TF over GST control) in [10]; 1.09 fold enrichment (6-mer frequency, TF over GST control) in experiment [11]; 1.18 fold enrichment (6-mer frequency, TF over GST control) in [12]. Also, the binding signal was 1.24 fold enrichment (6-mer frequency, TF over GST control) in experiment [13]; 1.13 fold enrichment (6-mer frequency, TF over GST control) in experiment [14]; 1.06 fold enrichment (6-mer frequency, TF over GST control) in experiment [15]; 1.11 fold enrichment (6-mer frequency, TF over GST control) in experiment [16]; 1.23 fold enrichment (6-mer frequency, TF over GST control) in experiment [17]; 1.11 fold enrichment (6-mer frequency, TF over GST control) in experiment [18].
